Reference: PubChem BioAssay (NCI)
Where “and” joins values, the source holds several entries; their conditions need not be identical. Identical values can stand only once. Compounds without any hit were thinned out: in the full panel of roughly 83,000, 20% have a hit.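 A percent growth of 40 corresponds to 60% growth inhibition; 0 means no net growth; -100 means all cells died. Active threshold: below 10.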 Calls of active or inactive are those of the source.

test system: MDA-MB-468 breast; assay: NCI-60 one-dose screen, 48 h (100 = growth as untreated, 0 = no growth, -100 = all killed); settings: 10 µM unless noted

Row | Structure (SMILES) | growth
1 | COc1cc2ncn3c(=O)c4c5c(sc4nc3c2cc1OC)CCCCC5 | 107% (inactive)
2 | COc1ccc(/C=C2\SC(=Nc3cc(C)on3)NC2=O)cc1 | 95.6% (inactive)
3 | CC(=O)c1ccc(NC(=O)Nc2ccc(S(=O)(=O)Nc3ccc(Cl)nn3)cc2)cc1 | 107% (inactive)
4 | COc1cc(C)c(Cl)cc1C1=NN(c2ccc(S(N)(=O)=O)cc2)C(/C=C/c2ccccc2)C1 (stereo not drawn) | 41.2% (inactive)
5 | CC(C)(C)c1ccc(OCCCCCCCN2CCNCC2)cc1 | -54% (active)
6 | COc1ccc(S(=O)(=O)N(C)c2oc(-c3ccc(Cl)cc3)nc2C#N)cc1 | 32.1% (inactive)
7 | COc1cc(-c2nn(C(C)(C)C)cc2-c2ccnc(NCCCNS(=O)(=O)c3cccc(F)c3)n2)ccc1Cl | 77.8% (inactive)
8 | COc1ccc2sc3c(NCCO)nc4ccccc4c3c(=O)c2c1 | 109% (inactive)
9 | COc1ccc(-n2c(C)cc(-c3ccccc3)c2C)cc1 | -6.9% (active)
10 | C=C(C)[C@@H]1CC[C@]2(C(N)=O)CC[C@]3(C)[C@H](CC[C@@H]4[C@@]5(C)CC[C@H](OCCC#N)C(C)(C)[C@@H]5CC[C@]43C)[C@@H]12 | 72.2% (inactive)
11 | Oc1ccc(Cl)cc1-c1cc(-c2ccc(Cl)cc2)n[nH]1 | 8.55% (active)
12 | CCOC(=O)NNc1nncc2ccccc12 | 105% (inactive)
13 | O=C(Nc1cccc(-n2ccc3c(NC(=O)c4ccccc4)nccc32)c1)c1ccc(Cl)c(C(F)(F)F)c1 | -86.9% (active) and 85.1% (inactive)
